Efflux pump inh – antifungal efflux pump inhibition, Nile Red retention | hit rate 0.44% among 330,000 | S. cerevisiae Candida pump triplex | inhibition, % at 10 µM;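 active = plate passing quality check with inhibition over a set limit, or well fluorescence over plate mean plus 4 SD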;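 also: Nile Red retained in pooled yeast measured as flow cytometry median fluorescence; higher means more Nile Red kept so more efflux inhibition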
AI-2 QS modul – modulates the Vibrio harveyi AI-2 quorum sensing system; activity change, % at 7.5 µM; hit rate 0.4% among 300,000; Vibrio harveyi JMH597 AI-2 luminescence/OD600 ratio, 9 h; stronger effect = lower value; strain lacks LuxN and CqsS sensors; 0 = neutral-control median; in the data active = activity change below about -75%, passing the limit was not always enough;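 also: luminescence divided by OD600 gain over 9 h not by final OD600 alone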
ATG4B inh – ATG4B (human) cysteine protease inhibition; hit rate 0.51% among 340,000; inhibition, % at 8.33 µM; AID 504462; ATG4B cleavage of LC3-PLA2, NBD-HPC fluorescence, 1 h; in the data active = inhibition above about 40%
Target sequence (Q9Y4P1 whole entry, looked up): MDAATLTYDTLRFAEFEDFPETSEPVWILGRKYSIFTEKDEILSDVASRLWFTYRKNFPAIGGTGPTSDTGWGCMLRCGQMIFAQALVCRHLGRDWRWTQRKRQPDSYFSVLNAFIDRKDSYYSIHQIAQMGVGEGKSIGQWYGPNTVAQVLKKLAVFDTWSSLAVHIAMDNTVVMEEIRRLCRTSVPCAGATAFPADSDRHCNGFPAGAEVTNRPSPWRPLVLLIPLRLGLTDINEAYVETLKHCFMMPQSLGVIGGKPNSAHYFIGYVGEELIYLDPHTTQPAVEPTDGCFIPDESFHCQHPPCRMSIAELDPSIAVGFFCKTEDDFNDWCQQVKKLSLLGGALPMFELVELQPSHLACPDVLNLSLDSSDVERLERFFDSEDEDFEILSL
Mot1-301 SUMO – SUMOylation pathway inhibition by Mot1-301 growth rescue; hit rate 1% among 320,000; growth rescue, % at 18.8 µM; S. cerevisiae Mot1-301 growth rescue, ATP luminescence, 38.5C; percent above DMSO median, 100 means doubled;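 active = every valid replicate shows activation above 250% relative to neutral control wells; inactive = the rest, any valid replicate at or below 250%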
V-ATPase pHluor – regulators of yeast V-ATPase proton transport; S. cerevisiae, pHLuorin cytosolic pH fluorescence; response, % at 10 µM; hit rate 0.37% among 350,000; in the data active = response mostly above about 7.3%, no sharp cut-off; inactive = mostly below about 5.4%; also: actives read high
VATPase regulator – yeast V-ATPase proton transport regulation | shares compounds with V-ATPase pHluor | S. cerevisiae pHLuorin cytosolic pH | response, % at 10 µM | hit rate 2% among 980 | AID 602197; in the data active = response above about 24%
Each line names hits and unclear results; the compound was inactive in the other large screens (follow-up assays come after a bar, where shown). The list is not random: actives were taken first. Their share in the collection is about 2.5%.

CCn1ncc(Br)c1C(=O)Nc1cccc(C(C)=O)c1	none
CCCCN(C)CCCNC(=O)CN1C(=O)CSc2ccc(S(=O)(=O)N3CCOCC3)cc21	V-ATPase pHluor 9.5 | VATPase regulator inactive
COc1cc(-c2nc(-c3cccc(C)c3)no2)cc(OC)c1OC	V-ATPase pHluor 8.1 | VATPase regulator inactive
O=C1CN(C(=O)COc2ccc(Br)cc2Br)c2ccccc2N1	V-ATPase pHluor 8.8 (no result: Mot1-301 SUMO) | VATPase regulator inactive
Cc1cccc2c1[nH]c1nc(N/N=C\c3ccco3)nnc12	none (no result: ATG4B inh, V-ATPase pHluor)
Cc1cccc(NC(=O)C2CCCN(S(=O)(=O)c3cccc4cccnc34)C2)c1 (configuration not stated)	none
O=S(=O)(O)c1cc(O)ccc1O	V-ATPase pHluor 15 (no result: AI-2 QS modul) | VATPase regulator inactive
COc1ccc(N(CC(=O)NCC2CCCO2)S(=O)(=O)c2ccccc2)cc1OC (configuration not stated)	none
COc1ccc(N(CC(=O)N2CCN(c3ccc(Cl)cc3)CC2)S(=O)(=O)c2c(C)n[nH]c2C)cc1	V-ATPase pHluor 7.4 | VATPase regulator inactive
O=C(COc1ccccc1)NC1=NCCS1	none
CC(=O)Nc1ccc(NC(=O)c2ccc(C)c(S(=O)(=O)Nc3cccc(C)c3)c2)cc1	V-ATPase pHluor 10 | VATPase regulator inactive
CCSc1nc2c([nH]c3ccccc32)c(=O)n1C	none
CCCCCCC1(C)NC(=O)N(C(C)C(=O)Nc2ccc(N3CCOCC3)cc2)C1=O (configuration not stated)	none (no result: AI-2 QS modul)
C[C@@H]1C(=O)O[C@H]2CC34[C@H]5C[C@@H](C(C)(C)C)[C@]36[C@@H](OC(=O)[C@@H]6O)O[C@@]4(C(=O)O5)[C@]21O (some centres not stated)	none (no result: AI-2 QS modul)
O=C(NC(=S)NC1CCSC1=O)c1cccs1 (configuration not stated)	V-ATPase pHluor 8.3 | VATPase regulator inactive
O=C(CN1C(=O)NC(c2ccccc2)(c2ccccc2)C1=O)NC1CCCCC1	none (no result: AI-2 QS modul, Mot1-301 SUMO)
COc1ccc(C/C(C)=N/NC(=O)c2ccc(Cl)cc2)cc1	V-ATPase pHluor 105 | VATPase regulator inactive
CCCC/C=C1/CCC(CN(C)C)C1=O (configuration not stated)	none (no result: Efflux pump inh, AI-2 QS modul, Mot1-301 SUMO)
COC(C[C@@H](O)C[C@H](O)COCc1ccccc1)OC	V-ATPase pHluor 31 (no result: Efflux pump inh, Mot1-301 SUMO) | VATPase regulator inactive
CCCC(=O)C1=C(O)C(C(=O)OC)C(C)(C)CC1=Nc1ccc(C)cc1 (configuration not stated)	V-ATPase pHluor 8.3 | VATPase regulator inactive
O=C(O)CNC(=O)C(c1ccccc1)c1ccccc1	V-ATPase pHluor 11 | VATPase regulator inactive
Cc1ncsc1CCOC(=O)c1ccc([N+](=O)[O-])cc1	V-ATPase pHluor 45 | VATPase regulator inactive
CCc1cccc(NC(=O)CCCn2nc(CC)n3c(cc4occc43)c2=O)c1	none
COc1ccc(NC(=O)c2cccc(N3C(=O)C4C5C=CC(C6CC56)C4C3=O)c2)cc1 (configuration not stated)	none
CCOC(=O)c1c(C)[nH]c(C)c1C(=O)COC(=O)/C=C/c1ccc(OC(F)F)cc1	V-ATPase pHluor 10 | VATPase regulator inactive
COc1ccc(C(=O)COC(=O)/C=C/c2ccccc2[N+](=O)[O-])cc1	V-ATPase pHluor 14 (no result: AI-2 QS modul) | VATPase regulator inactive
Cc1cc(C)c2cccc(N)c2n1	V-ATPase pHluor 31 | VATPase regulator inactive
CCCCCCC(=O)N(O)C1CC(=O)N(c2ccc(F)cc2)C1=O (configuration not stated)	none
N[C@@H](Cc1cnc[nH]1)C(=O)Nc1ccc2ccccc2c1	none (no result: Efflux pump inh, AI-2 QS modul, Mot1-301 SUMO)
Cc1cc(NC(=O)CSc2ncccn2)no1	none
COCCCNC(=O)Cn1cnc2sc(C)c(S(=O)(=O)N3CC(C)CC(C)C3)c2c1=O (configuration not stated)	none
O=C(COc1ccc([N+](=O)[O-])cc1)Nc1ccc2c(c1)CCC2	none (no result: AI-2 QS modul)
CCCC(=O)Nc1ccc(C(=O)NNC(=O)COc2ccc(Br)c(C)c2)cc1	none (no result: V-ATPase pHluor)
COc1ccccc1C(=O)Nc1ccnn1C1CCN(CCCc2ccccc2)CC1	none
O=C(NCC(c1cccs1)N1CCOCC1)c1cccc([N+](=O)[O-])c1 (configuration not stated)	V-ATPase pHluor 53 | VATPase regulator inactive
FC(F)(F)c1cnc(COc2cc(Cl)cc(Cl)c2)c(Cl)c1	none
Cc1ccc(S(=O)(=O)NCC(=O)OCN2C(=O)c3ccccc3C2=O)cc1	none (no result: V-ATPase pHluor)
COc1cccc(/C=c2\s/c(=C/C(=O)c3ccc(C)cc3)[nH]c2=O)c1OC	V-ATPase pHluor 8.0 | VATPase regulator inactive
CCOc1ccc(C(=O)NCC(=O)Nc2ccc(N3CCOCC3)cc2)cc1OCC	none (no result: Mot1-301 SUMO)
O=C(NCCO)C(c1ccccc1)c1ccccc1	none

Source: PubChem BioAssay (several laboratories)
